A selection: hits, their analogues and other compounds. The true share with any hit is near 5.7%.
FAS-TE inh = inhibitors of human fatty acid synthase thioesterase domain; AID 602261; inhibition, % at 15 µM; 360,000 tested, 0.67% active; recombinant FAS-TE, OMFH fluorogenic substrate, fluorescence endpoint; P49327;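 active = compounds whose normalised, plate-corrected inhibition of enzyme fluorescence in the single-dose primary screen is 50% or more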;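 also: 0% = DMSO with enzyme and 100% = substrate without enzyme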
Myeloid diff MLP = promotes myeloid progenitor differentiation | ER-HoxA9 myeloid progenitors, lysozyme-GFP differentiation, flow cytometry | AID 624256 | calls only at 10 µM | 360,000 tested, 1% active;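 active = normalized GFP-positive differentiation at or above the plate's own cutoff, the solvent-only control mean plus 3 SD; inconclusive = no clear call, values can overlap the other calls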;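 also: cells exposed to compound for four days before flow analysis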
MPTP block = permeability transition pore inhibition | isolated mouse mitochondria, Ca2+ swelling absorbance, 30 min | inhibition, % at 10 µM | 360,000 tested, 1.4% active;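 active = inhibition of 50% or more, scaled per plate between neutral and stimulator controls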;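 also: 0% = DMSO wells given calcium and 100% = 1 mM EGTA wells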
rCAG RNA binder = r(CAG) repeat RNA binding. TO-PRO-1 dye displacement fluorescence. 370,000 tested, 1.3% active. inhibition, % at 3 µM;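 active = inhibition above the plate cutoff, the mean of all test compounds on that plate plus 3 SD, cut at about 35% in these data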;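 also: 0% = DMSO alone and 100% = 100 µM mitoxantrone as full dye displacement; higher means more dye released from RNA so lower well fluorescence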
GRIN3A LBD mod = modulators (binders) of human NR3A ligand-binding domain; Tm shift relative to glycine control, % at 25 µM; NR3A LBD differential scanning fluorimetry, Tm shift; 0% = protein alone, 100% = glycine-bound protein; 340,000 tested, 2.5% active;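 active = melting temperature shift of at least 10% of the positive control shift, at one fixed dose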
MPTP counter = mitochondrial membrane potential, counter-screen | shares compounds with MPTP block | 5,000 tested, 78% active | isolated mitochondria, Rhodamine 123 fluorescence | inhibition, % at 10 µM; in the data active = inhibition above about 22%;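 also: 0% = DMSO vehicle and 100% = positive control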
MPTP swell DR = MPTP inhibition, dose response swelling confirmation; shares compounds with MPTP block; 780 tested, 58% active; AID 651561; IC50, µM; isolated mitochondria swelling, absorbance; in the data active = IC50 below about 20 µM
MPTP counter DR = active in counter-screen for permeability transition pore inhibitors | isolated mitochondria counterscreen, fluorescence read-out | shares compounds with MPTP block | IC50, µM | 780 tested, 49% active; in the data active = IC50 below about 80 µM
Numbers without * were called inactive; i = inactive; u = inconclusive; x = no result given; + = active, no number.

SMILES	FAS-TE inh	Myeloid diff MLP	MPTP block	rCAG RNA binder	GRIN3A LBD mod	MPTP counter	others
Cc1ccc(OC/C(O)=C(\C#N)c2nc3ccccc3s2)cc1	0	i	73*	14	6	43*
O=C1C=C(c2cccc(Cl)c2)C[C@@H](c2ccc3c(c2)OCO3)C1	29	i	0	3	-1	x
COc1ccc(N=Cc2ccccc2O)cc1	-6	i	0	2	0	x
CCCSc1nsc(NC(=O)Nc2ccc(F)cc2F)n1	8	i	97*	14	14*	85*
NC1=NC[C@H](Cc2ccccc2)N1CCCCC1CCCCC1	-147	i	82*	13	-11	48*
O=C(/C=C(\Nc1ccc(Br)c(F)c1)c1ccccc1)c1ccccc1	x	x	x	1	x	x
Cc1cc(C)n(-c2nc(N(c3ccccc3)c3ccccc3)nc(-n3nc(C)cc3C)n2)n1	26	i	80*	x	34*	2
O=C(NC(NNc1ccc([N+](=O)[O-])cc1)(C(F)(F)F)C(F)(F)F)c1ccccc1Cl	18	i	90*	3	-3	84*
O=C(CCN1C(=O)/C(=C/c2ccccc2)SC1=S)NNC(=O)c1cccnc1	-10	i	88*	0	4	74*
Cc1ccc(/C(=N/Nc2nc3ccccc3s2)C2=C(O)c3ccccc3C2=O)cc1	31	i	90*	26	19*	71*
Cc1cccc(NC(=O)COC(=O)c2c(-c3ccccc3)noc2C)c1	12	i	-1	1	x	x
C#CCOCCOCCOCCNc1nc(N2CCN(C(=O)[C@H](CCCCN)n3cc(CN)nn3)CC2)nc(N2CCN(C(=O)[C@H](CCCN=C(N)N)n3cc(C(N)[C@H](C)CC)nn3)CC2)n1 (some centres undefined)	-10	i	84*	17	1	-9	MPTP swell DR=i;MPTP counter DR=>80
C/C(=N\NC(=O)c1cc2ccccc2cc1O)c1ccc2c(c1)OCO2	0	i	3	29	8	x
CCc1ccc(-c2cc3c(=O)n(CC(=O)NCCCN4CCC(Cc5ccccc5)CC4)nc(C)n3n2)cc1	33	u	98*	1	2	-3	MPTP swell DR=3*;MPTP counter DR=>80
NS(=O)(=O)c1cccc(NC(=O)Nc2ccc(Cl)cc2)c1	6	i	89*	4	36*	86*
Oc1ccc(Oc2ccc(Oc3ccc(O)cc3)cc2)cc1	9	+	62*	1	-10	80*
Cn1cccc1/C=N\NC(=O)C1COc2ccc(C(C)(C)C)cc2O1 (centres undefined)	30	i	2	-1	-9	x
Cc1ccc(C2=NN(C(=O)CSc3nc4ncc(Cl)cc4[nH]3)C(c3ccco3)C2)cc1 (centres undefined)	0	i	0	5	0	x
CCOC(=O)c1c(C)[nH]c(C2=NNC(=NC3CC3)SC2)c1C	-57	i	-3	x	-1	x
O=C(NCc1ccc(F)cc1)c1cccc(S(=O)(=O)N2CCOCC2)c1	-5	i	-1	3	0	x
CC(C)(C)S(=O)(=O)N1C[C@@H]2CC(=O)C(CCO)=C2[C@H]1CCO	x	x	x	0	x	x
O=C(COc1ccc(C(=O)c2ccccc2)cc1)Nc1cccnc1	3	i	81*	0	-1	82*
CCOC(=O)Cc1csc(NC(=O)c2cc(=O)c3ccccc3o2)n1	-5	i	3	4	-2	x
N#C/C(=C/c1ccc(N2CCCC2)c([N+](=O)[O-])c1)c1nc2ccccc2[nH]1	22	i	53*	1	12*	35*
Cc1ccc2cccc(OC(=O)c3cccnc3Oc3ccccc3)c2n1	x	x	x	3	x	x
SMILES	FAS-TE inh	Myeloid diff MLP	MPTP block	rCAG RNA binder	GRIN3A LBD mod	MPTP counter	others
COc1cc(NC(=S)NCCC(c2ccccc2)c2ccccc2)cc(OC)c1	26	i	78*	4	-3	92*
CCc1nc(SCC(=O)Nc2cc(C)on2)c2c(C)c(C)sc2n1	-2	i	-2	0	2	x
CC1CCCCN1S(=O)(=O)c1ccc(C(=O)Nc2ccccc2-c2nc3ccccc3s2)cc1 (centres undefined)	37	i	-1	3	0	x
Cc1ccc(CC(=O)Nc2ccc(F)c([N+](=O)[O-])c2)cc1	-11	i	-1	1	1	x
C=CC[n+]1ccc(/C=C2\C=Cc3cc(C)ccc3N2CC)c2ccccc21	-4	u	102*	x	-6	76*
O=C(CSc1nc2sc3c(c2c(=O)n1-c1ccc(Cl)cc1)CCCC3)c1ccccc1Cl	x	x	x	11	x	x
Cc1cccnc1N(C(=O)Nc1cccc(Cl)c1)C1=NCC(C)(C)S1	9	i	52*	2	1	75*
C/C(=N\NC(=O)c1ccc(Br)cc1)C1C(=O)c2ccccc2C1=O	4	i	74*	48*	14*	79*
O=C(COCC(=O)N/N=C/c1ccccc1F)N/N=C/c1ccccc1F	-7	i	1	-4	-8	x
Clc1cccc2c1Sc1ccccc1CC2N1CCNCC1 (centres undefined)	-22	i	93*	14	-4	-11
Cc1ccc(C2=C(O)C(=O)C(c3ccc(C)cc3)=C(O)C2=O)cc1	27	u	56*	20	-5	-44	MPTP swell DR=14*;MPTP counter DR=<2.5*
CC(C)c1cc(C(=O)Nc2cc(Cl)ccc2O)no1	-12	i	44	10	-5	x
CC1=[N+](C)c2c(ccc3cccnc23)C1(C)C	-11	u	95*	-5	-2	82*
CN1OC[C@@H]2CN3C(=Nc4cc(C(F)(F)F)cc(C(F)(F)F)c4)Sc4ccccc4[C@@H]3C[C@@H]21	x	x	x	2	x	x
COc1ccc(-c2ccc3c(c2)S(=O)(=O)c2cccc(C(=O)NCCOc4ccccc4)c2C3=O)cc1OC	-8	i	0	x	0	x
Cc1ccc(NC(=O)[C@@H](Cc2ccccc2)NC(=O)[C@H]2O[C@@H](n3ccc(=O)[nH]c3=O)[C@H](O)[C@@H]2O)cc1C	x	x	x	2	x	x
COc1ccc(-c2nnc(SCC(=O)NN=C/C=C\c3ccco3)n2-c2ccc(OC)cc2)cc1	x	x	x	11	x	x
Cc1ccc(C(C)C)c(OCC(=O)Nc2ccccc2N2CCN(C)CC2)c1	8	i	83*	-10	-7	-7	MPTP swell DR=i;MPTP counter DR=>80
COc1ccccc1OCC(=O)NNC(=O)Nc1ccc(Cl)cc1	-3	i	0	-5	1	x
Cn1c(=O)c2[nH]c(SCCN3CCOCC3)nc2n(C)c1=S	-9	i	-2	3	-2	x
Cc1c(NC(=O)c2cccc(NC(=O)C(C)Oc3ccccc3)c2)c(=O)n(-c2ccccc2)n1C (centres undefined)	-5	i	1	5	x	x
COC(=O)[C@@]1(Cc2ccc(OC)cc2)[C@H]2c3cc(C(=O)N4CCCC4)n(Cc4ccc(C)c(F)c4F)c3C[C@H]2CN1C(=O)c1ccccc1	31	i	-2	12	x	x
COc1ccc(-c2n[nH]c(C(F)(F)F)c2-c2cc3ccccc3o2)c(O)c1	23	i	55*	20	15*	60*
C#CCn1c(=NC(=O)CN2C(=O)CCC2=O)sc2cc(S(N)(=O)=O)ccc21	-7	i	-2	7	-2	x
O=C(Cc1ccc(Br)cc1)Nc1ncc([N+](=O)[O-])s1	14	i	74*	14	4	82*

Screening data from PubChem BioAssay.
